# Article PMC7862700, “An all-to-all approach to the identification of sequence-specific readers for epigenetic DNA modifications on cytosine”
# Legend:
# Experiment in all cases: DAPPL (digital affinity profiling via proximity ligation, sequencing); 10 mM Tris-HCl pH 7.5, 50 mM NaCl, 1 mM DTT, 4% glycerol, room temperature, 30 min; GST-TFs on glutathione beads, 16-mer random dsDNA library, 0.1% formaldehyde crosslink after washing; high values mean tight binding
# [1] = molecular target: T1, FEV (Homo sapiens, UniProt Q99581 1-238); conditions: protein: recombinant; tags: N-terminal GST; dsDNA, one strand shown
# T1 sequence: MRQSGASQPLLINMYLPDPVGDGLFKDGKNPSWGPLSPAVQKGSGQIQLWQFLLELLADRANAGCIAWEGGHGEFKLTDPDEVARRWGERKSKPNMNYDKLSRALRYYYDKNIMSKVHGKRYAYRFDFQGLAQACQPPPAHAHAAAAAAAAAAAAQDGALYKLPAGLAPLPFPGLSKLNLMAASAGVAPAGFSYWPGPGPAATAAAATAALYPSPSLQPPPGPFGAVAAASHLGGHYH
# Outline: (§1)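 Binding signal is each hexamer's read frequency for a factor divided by its frequency in the tag-only sample. The factors were GST-fused human transcription factors from yeast, captured on glutathione beads, DNA-barcoded and pooled with that sample. Pools were incubated with 200 nmole of a random double-stranded 16-mer DNA library in Tris/NaCl/DTT/glycerol buffer at room temperature for 30 min, then washed, crosslinked with 0.1% formaldehyde, proximity-ligated with BsaI/T4 ligase (1 h, 37 °C), PCR-amplified and sequenced on an Illumina NextSeq500.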
# [2] = molecular target: ETV5 (Homo sapiens, UniProt P41161 1-510); conditions: protein: recombinant; tags: N-terminal GST; dsDNA, one strand shown
# Outline: as §1
# [3] = molecular target: HSF1 (Homo sapiens, UniProt Q00613 1-529); conditions: protein: recombinant; tags: N-terminal GST; chain copies: 3; dsDNA, one strand shown
# Outline: as §1
# [4] = molecular target: T2, SPIC (Homo sapiens, UniProt Q8N5J4 1-248); conditions: protein: recombinant; tags: N-terminal GST; dsDNA, one strand shown
# T2 sequence: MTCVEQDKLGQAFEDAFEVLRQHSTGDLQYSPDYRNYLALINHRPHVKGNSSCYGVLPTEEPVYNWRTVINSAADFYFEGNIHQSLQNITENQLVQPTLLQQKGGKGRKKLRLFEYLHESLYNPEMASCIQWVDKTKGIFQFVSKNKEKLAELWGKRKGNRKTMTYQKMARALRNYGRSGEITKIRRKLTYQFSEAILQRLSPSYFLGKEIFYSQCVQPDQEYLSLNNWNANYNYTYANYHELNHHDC
# Outline: as §1
# [5] = molecular target: ELF4 (Homo sapiens, UniProt Q99607 1-663); conditions: protein: recombinant; tags: N-terminal GST; dsDNA, one strand shown
# Outline: as §1
# [6] = molecular target: T3, ELK4 (Homo sapiens, UniProt P28324-2 1-405); conditions: protein: recombinant; tags: N-terminal GST; dsDNA, one strand shown
# T3 sequence: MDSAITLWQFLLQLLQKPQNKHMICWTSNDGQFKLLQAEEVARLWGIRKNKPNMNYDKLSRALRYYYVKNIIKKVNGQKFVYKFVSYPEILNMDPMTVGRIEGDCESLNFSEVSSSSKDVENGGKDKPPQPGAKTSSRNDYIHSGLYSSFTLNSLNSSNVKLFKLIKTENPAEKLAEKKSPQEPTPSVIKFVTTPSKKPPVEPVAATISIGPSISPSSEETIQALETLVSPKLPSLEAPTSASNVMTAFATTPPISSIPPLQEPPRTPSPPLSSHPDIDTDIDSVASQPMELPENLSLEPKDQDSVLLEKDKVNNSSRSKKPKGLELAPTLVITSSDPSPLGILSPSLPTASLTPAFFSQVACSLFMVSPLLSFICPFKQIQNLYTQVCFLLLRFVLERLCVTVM
# Outline: as §1
# [7] = molecular target: T4, ETV2 (Homo sapiens, UniProt O00321 1-342); conditions: protein: recombinant; tags: N-terminal GST; dsDNA, one strand shown
# T4 sequence: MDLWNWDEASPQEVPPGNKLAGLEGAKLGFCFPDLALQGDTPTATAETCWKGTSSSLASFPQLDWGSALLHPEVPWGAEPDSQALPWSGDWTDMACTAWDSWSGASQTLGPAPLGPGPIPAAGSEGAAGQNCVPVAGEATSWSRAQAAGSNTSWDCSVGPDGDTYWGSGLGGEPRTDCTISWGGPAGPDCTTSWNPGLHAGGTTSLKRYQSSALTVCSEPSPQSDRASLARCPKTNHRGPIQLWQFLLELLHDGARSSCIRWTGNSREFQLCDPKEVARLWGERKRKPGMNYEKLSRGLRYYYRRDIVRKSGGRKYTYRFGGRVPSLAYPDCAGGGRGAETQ
# Outline: as §1
# [8] = molecular target: T5, ELF3 (Homo sapiens, UniProt P78545 1-371); conditions: protein: recombinant; tags: N-terminal GST; dsDNA, one strand shown
# T5 sequence: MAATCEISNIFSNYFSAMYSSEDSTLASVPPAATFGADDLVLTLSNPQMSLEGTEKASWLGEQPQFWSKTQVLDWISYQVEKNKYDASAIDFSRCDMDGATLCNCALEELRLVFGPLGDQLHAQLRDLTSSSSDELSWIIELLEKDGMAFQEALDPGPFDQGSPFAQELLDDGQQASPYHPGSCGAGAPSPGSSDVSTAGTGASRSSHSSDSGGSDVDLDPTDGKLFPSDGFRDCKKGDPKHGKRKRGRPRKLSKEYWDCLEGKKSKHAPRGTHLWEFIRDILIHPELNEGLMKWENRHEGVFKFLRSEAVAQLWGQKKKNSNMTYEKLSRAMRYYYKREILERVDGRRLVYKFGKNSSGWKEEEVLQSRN
# Outline: as §1
# [9] = molecular target: CRX (Homo sapiens, UniProt O43186 1-299); conditions: protein: recombinant; tags: N-terminal GST; dsDNA, one strand shown
# Outline: as §1
# [10] = molecular target: ETV1 (Homo sapiens, UniProt P50549 1-477); conditions: protein: recombinant; tags: N-terminal GST; dsDNA, one strand shown
# Outline: as §1
# [11] = molecular target: T6, ERF (Homo sapiens, UniProt P50548 1-548); conditions: protein: recombinant; tags: N-terminal GST; dsDNA, one strand shown
# T6 sequence: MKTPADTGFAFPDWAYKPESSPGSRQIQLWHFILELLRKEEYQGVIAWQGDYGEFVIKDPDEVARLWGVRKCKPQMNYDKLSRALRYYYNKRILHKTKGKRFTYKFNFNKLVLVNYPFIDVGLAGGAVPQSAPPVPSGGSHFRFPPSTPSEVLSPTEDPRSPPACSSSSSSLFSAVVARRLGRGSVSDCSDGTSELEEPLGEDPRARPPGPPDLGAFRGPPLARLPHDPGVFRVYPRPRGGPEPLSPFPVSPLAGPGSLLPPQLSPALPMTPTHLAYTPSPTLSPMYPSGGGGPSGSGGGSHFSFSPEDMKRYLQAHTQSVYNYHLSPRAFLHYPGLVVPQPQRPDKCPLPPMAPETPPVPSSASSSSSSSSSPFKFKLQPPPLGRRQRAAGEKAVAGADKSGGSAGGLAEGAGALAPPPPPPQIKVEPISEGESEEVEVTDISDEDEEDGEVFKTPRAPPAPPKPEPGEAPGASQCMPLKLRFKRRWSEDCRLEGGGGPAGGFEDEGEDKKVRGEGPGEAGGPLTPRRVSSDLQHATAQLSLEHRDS
# Outline: as §1
# [12] = molecular target: T7, ETV3L (Homo sapiens, UniProt Q6ZN32 1-361); conditions: protein: recombinant; tags: N-terminal GST; dsDNA, one strand shown
# T7 sequence: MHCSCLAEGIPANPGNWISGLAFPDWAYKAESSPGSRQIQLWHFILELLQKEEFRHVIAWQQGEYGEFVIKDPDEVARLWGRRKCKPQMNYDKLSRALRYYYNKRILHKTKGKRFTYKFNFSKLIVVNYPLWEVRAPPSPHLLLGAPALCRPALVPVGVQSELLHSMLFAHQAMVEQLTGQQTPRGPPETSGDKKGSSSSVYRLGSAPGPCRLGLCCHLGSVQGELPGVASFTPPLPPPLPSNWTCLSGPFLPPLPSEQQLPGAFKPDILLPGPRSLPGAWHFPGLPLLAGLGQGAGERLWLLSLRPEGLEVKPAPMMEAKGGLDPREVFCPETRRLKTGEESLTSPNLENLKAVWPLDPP
# Outline: as §1
# [13] = molecular target: T8, ETS2 (Homo sapiens, UniProt P15036 1-469); conditions: protein: recombinant; tags: N-terminal GST; dsDNA, one strand shown
# T8 sequence: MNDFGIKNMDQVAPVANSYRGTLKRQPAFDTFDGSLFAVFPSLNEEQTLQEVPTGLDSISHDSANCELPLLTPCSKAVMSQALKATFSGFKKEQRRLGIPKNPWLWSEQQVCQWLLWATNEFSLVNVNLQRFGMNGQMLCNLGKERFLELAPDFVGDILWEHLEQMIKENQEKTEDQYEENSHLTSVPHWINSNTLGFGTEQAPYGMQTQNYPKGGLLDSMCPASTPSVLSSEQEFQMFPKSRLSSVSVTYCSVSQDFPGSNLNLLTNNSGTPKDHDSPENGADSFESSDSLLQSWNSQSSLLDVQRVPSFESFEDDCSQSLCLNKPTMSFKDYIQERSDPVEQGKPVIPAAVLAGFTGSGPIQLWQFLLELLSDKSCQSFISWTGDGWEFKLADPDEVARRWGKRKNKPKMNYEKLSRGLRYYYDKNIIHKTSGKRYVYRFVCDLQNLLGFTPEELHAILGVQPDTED
# Outline: as §1
# [14] = molecular target: T9, SPDEF (Homo sapiens, UniProt O95238 1-335); conditions: protein: recombinant; tags: N-terminal GST; dsDNA, one strand shown
# T9 sequence: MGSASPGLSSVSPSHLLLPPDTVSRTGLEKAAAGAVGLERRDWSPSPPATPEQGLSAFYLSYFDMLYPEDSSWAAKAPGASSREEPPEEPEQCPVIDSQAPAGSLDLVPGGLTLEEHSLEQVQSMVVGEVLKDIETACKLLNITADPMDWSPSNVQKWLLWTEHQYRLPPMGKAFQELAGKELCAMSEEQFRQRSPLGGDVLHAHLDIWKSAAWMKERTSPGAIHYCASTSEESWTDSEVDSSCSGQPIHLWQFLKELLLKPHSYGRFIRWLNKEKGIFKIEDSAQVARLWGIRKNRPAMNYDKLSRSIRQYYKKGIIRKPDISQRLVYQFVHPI
# Outline: as §1
# [15] = molecular target: T10, ETV7 (Homo sapiens, UniProt Q9Y603 1-341); conditions: protein: recombinant; tags: N-terminal GST; dsDNA, one strand shown
# T10 sequence: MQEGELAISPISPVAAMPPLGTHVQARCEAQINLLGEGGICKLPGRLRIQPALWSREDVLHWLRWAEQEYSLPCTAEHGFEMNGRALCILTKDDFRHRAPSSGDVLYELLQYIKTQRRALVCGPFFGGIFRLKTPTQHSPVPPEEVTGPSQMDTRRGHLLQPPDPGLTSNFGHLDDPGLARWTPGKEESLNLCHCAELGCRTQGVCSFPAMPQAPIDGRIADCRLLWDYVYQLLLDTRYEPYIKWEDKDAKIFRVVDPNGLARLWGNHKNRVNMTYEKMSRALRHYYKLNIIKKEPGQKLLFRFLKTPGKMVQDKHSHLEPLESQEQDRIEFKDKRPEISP
# Outline: as §1
# [16] = molecular target: T11, ELF5 (Homo sapiens, UniProt Q9UKW6-2 1-255); conditions: protein: recombinant; tags: N-terminal GST; dsDNA, one strand shown
# T11 sequence: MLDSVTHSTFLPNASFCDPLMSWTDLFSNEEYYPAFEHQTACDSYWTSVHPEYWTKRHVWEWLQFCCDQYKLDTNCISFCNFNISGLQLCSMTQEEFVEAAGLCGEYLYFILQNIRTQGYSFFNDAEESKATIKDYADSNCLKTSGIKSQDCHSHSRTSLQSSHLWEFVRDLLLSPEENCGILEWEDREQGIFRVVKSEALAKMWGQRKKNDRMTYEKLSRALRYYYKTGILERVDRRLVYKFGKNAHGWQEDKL
# Outline: as §1
# [17] = molecular target: T12, ETV3 (Homo sapiens, UniProt P41162-2 1-143); conditions: protein: recombinant; tags: N-terminal GST; dsDNA, one strand shown
# T12 sequence: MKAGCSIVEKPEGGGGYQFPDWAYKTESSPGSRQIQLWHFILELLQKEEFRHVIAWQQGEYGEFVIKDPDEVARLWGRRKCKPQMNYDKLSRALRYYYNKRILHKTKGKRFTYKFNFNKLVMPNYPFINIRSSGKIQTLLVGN
# Outline: as §1
# [18] = molecular target: ETV6 (Homo sapiens, UniProt P41212 1-452); conditions: protein: recombinant; tags: N-terminal GST; dsDNA, one strand shown
# Outline: as §1
# ETV6, sequence (P41212 whole entry): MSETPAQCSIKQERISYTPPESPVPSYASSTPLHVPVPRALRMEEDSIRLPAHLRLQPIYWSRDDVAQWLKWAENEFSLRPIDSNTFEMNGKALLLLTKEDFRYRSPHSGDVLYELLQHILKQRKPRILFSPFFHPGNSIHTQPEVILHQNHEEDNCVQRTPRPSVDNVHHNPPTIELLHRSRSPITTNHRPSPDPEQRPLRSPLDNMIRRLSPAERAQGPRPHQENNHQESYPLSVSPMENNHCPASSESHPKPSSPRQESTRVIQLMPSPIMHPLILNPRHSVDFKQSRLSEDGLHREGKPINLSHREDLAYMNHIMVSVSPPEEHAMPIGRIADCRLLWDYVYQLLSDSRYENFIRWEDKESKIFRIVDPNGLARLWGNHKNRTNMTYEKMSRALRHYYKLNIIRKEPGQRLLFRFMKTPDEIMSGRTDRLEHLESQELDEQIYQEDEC
# CRX, sequence (O43186 whole entry): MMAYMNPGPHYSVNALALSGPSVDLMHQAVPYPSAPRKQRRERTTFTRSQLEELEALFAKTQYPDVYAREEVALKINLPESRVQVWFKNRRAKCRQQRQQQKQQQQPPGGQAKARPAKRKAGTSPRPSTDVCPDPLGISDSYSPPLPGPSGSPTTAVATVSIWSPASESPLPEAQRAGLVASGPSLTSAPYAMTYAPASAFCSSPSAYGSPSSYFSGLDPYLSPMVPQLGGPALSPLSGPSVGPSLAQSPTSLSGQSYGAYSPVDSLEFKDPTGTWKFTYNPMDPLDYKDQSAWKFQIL
# ETV5, sequence (P41161 whole entry): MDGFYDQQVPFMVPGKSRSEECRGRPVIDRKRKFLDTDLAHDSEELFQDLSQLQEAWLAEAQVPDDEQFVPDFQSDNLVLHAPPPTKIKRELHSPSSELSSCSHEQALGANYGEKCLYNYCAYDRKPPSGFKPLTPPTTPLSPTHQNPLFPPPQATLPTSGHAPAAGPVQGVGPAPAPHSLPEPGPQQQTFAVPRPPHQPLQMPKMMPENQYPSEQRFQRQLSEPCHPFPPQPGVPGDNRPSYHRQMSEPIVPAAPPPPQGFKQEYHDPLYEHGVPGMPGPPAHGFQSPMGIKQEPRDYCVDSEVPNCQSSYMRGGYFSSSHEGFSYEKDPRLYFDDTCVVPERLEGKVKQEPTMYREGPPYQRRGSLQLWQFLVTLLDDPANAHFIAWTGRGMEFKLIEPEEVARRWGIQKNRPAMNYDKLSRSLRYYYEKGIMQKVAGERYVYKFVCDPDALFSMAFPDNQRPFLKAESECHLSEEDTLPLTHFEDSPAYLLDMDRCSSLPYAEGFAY
# ELF4, sequence (Q99607 whole entry): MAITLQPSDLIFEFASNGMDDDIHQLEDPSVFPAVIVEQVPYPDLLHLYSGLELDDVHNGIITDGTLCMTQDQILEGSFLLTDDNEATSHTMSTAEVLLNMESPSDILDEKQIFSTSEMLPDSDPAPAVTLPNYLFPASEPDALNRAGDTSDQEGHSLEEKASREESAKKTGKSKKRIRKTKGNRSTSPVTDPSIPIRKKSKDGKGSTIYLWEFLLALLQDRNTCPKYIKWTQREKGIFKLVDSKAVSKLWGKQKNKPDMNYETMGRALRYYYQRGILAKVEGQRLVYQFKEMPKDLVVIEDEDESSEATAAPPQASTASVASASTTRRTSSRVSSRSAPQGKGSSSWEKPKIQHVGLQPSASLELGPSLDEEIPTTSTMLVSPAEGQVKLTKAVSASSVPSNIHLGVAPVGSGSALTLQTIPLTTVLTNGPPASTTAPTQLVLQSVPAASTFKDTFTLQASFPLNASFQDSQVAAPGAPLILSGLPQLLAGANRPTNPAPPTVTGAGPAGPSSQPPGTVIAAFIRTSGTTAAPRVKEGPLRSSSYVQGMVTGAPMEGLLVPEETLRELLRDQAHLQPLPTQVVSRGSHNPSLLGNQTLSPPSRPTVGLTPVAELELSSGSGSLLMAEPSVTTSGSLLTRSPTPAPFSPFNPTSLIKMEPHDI
# ETV1, sequence (P50549 whole entry): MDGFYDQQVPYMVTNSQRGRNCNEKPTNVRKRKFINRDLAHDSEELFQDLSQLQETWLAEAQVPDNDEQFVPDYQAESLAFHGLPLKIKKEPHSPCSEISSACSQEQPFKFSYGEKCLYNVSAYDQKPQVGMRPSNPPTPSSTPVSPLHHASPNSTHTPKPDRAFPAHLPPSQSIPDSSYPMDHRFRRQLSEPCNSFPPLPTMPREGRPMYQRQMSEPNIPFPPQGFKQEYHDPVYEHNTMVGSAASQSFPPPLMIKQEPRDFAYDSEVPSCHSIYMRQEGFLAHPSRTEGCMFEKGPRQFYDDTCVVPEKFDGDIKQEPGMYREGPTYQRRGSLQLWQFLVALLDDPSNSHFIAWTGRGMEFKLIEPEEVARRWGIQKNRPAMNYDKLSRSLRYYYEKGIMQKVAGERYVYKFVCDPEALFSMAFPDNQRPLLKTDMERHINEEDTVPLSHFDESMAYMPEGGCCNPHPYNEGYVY
# HSF1, sequence (Q00613 whole entry): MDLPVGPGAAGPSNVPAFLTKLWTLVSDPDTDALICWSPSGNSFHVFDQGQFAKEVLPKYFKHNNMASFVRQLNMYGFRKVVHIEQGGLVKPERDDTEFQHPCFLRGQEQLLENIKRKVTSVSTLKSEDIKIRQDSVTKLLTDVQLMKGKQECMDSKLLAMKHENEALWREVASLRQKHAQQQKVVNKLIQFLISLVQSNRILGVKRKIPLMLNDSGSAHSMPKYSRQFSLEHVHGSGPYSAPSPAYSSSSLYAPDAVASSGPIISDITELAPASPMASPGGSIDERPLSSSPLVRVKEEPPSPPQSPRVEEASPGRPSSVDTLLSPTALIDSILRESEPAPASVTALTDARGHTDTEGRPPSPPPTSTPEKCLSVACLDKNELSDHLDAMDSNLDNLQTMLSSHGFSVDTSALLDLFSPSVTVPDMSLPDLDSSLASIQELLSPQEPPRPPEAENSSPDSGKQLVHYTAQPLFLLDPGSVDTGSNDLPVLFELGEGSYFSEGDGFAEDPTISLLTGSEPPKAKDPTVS
sequence,measurement,setting,value
TATTGC,binding signal,[1],"1.33 fold enrichment (6-mer frequency, TF over GST control)"
same,binding signal,[2],"1.34 fold enrichment (6-mer frequency, TF over GST control)"
same,binding signal,[3],"1.21 fold enrichment (6-mer frequency, TF over GST control)"
same,binding signal,[4],"1.5 fold enrichment (6-mer frequency, TF over GST control)"
same,binding signal,[5],"1.41 fold enrichment (6-mer frequency, TF over GST control)"
same,binding signal,[6],"1.29 fold enrichment (6-mer frequency, TF over GST control)"
same,binding signal,[7],"1.22 fold enrichment (6-mer frequency, TF over GST control)"
same,binding signal,[8],"1.2 fold enrichment (6-mer frequency, TF over GST control)"
same,binding signal,[9],"1.47 fold enrichment (6-mer frequency, TF over GST control)"
same,binding signal,[10],"1.45 fold enrichment (6-mer frequency, TF over GST control)"
same,binding signal,[11],"1.31 fold enrichment (6-mer frequency, TF over GST control)"
same,binding signal,[12],"1.4 fold enrichment (6-mer frequency, TF over GST control)"
same,binding signal,[13],"1.36 fold enrichment (6-mer frequency, TF over GST control)"
same,binding signal,[14],"1.31 fold enrichment (6-mer frequency, TF over GST control)"
same,binding signal,[15],"1.36 fold enrichment (6-mer frequency, TF over GST control)"
same,binding signal,[16],"1.27 fold enrichment (6-mer frequency, TF over GST control)"
same,binding signal,[17],"1.41 fold enrichment (6-mer frequency, TF over GST control)"
same,binding signal,[18],"1.38 fold enrichment (6-mer frequency, TF over GST control)"
